Laboratory results from PubChem BioAssay (NCATS).
Several values for one entry are separate records, joined by “and”; a condition that tells them apart may be missing. Equal values may be shown once. Records with an inconclusive call do not appear. A number with no mark means an inactive call. Activity calls are given as the source filed them. Calls follow the shape of the dose curve; as a rule, active = well fitted cell-killing curve with a large enough effect; inconclusive = small, poorly fitted or top-dose-only effect; inactive = flat fitted curve, though single readings scatter.

experiment: Cellular viability qHTS for adrenocortical cancer (ACC) cell line SW-13 (AID 1963989); conditions: SW-13 ACC cells viability, CellTiter-Glo, 48 h; activity (max response): hits give low values; also: nearly all actives have a fitted effect of over 65% in size;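 as to activity (max response): cells grown in serum-free medium with ITS supplement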
Procedure, shortened: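 Compound titrations (up to 46 uM final, in DMSO) were applied to SW-13 cells for 48 h at 37C/5% CO2. Reading used CellTiter-Glo after 20 min at room temperature; fitted curves yielded IC50 and efficacy.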
% is scaled to controls: 0 for no effect and ±100 for the full control effect; potency is read from the fitted curve at half-maximal effect.

Row | SMILES | activity (max response) | Potency
1 | O=C(CCCl)NCCc1ccccc1 | -1.73% | 
2 | NC1=N[C@@]2(c3cc(NC(=O)c4ccc(F)cn4)ccc3F)COC[C@H]2CS1 | -8.2% | 
3 | C[C@H]1[C@H]2CC[C@H]3[C@@H]4CC=C5C[C@@H](N(C)C)CC[C@]5(C)[C@H]4CC[C@]23CN1C | -17.7% | 
4 | CC(=O)Nc1ccc(CC(=O)O)cc1 | 4.33% | 
5 | O=C(CCl)Nc1cccc(NC2=NS(=O)(=O)c3ccccc32)c1 |  | 8910 nM (active)
6 | FC(F)(F)c1ccc(CNc2ccc(Cc3c[nH]c4ncccc34)cn2)cc1 |  | 10000 nM (active)
7 | COc1cc2c(cc1OC)CN(CCc1ccc(-n3nnc(-c4cc(OC)c(OC)cc4NC(=O)c4cc(=O)c5ccccc5o4)n3)cc1)CC2 | -2.39% | 
8 | OC[C@H]1O[C@@H](S[C@@H]2O[C@H](CO)[C@H](O)[C@H](n3cc(-c4cccc(F)c4)nn3)[C@H]2O)[C@H](O)[C@@H](n2cc(-c3cccc(F)c3)nn2)[C@H]1O | 11.8% | 
9 | NC(=O)c1nc(F)c[nH]c1=O | 0.237% | 
10 | CCN(CC)C(=O)/C(C#N)=C/c1cc(O)c(O)c([N+](=O)[O-])c1 | 3.46% | 
11 | COc1ccc(/C(C)=C/C(=O)O)c(OC)c1 | 9.2% | 
12 | NCCCC[C@H](N[C@@H](CCc1ccccc1)C(=O)O)C(=O)N1CCC[C@H]1C(=O)O | 4.67% | 
13 | Cc1ccc(C(=O)Nc2ccc(CN3CCN(C)CC3)c(C(F)(F)F)c2)cc1C#Cc1cnc2[nH]ncc2c1 |  | 1780 nM (active)
14 | Cc1cc(C)cc(NC(=O)Cc2ccc(OC(C)(C)C(=O)O)cc2)c1 | 8.53% | 
15 | CCN(c1cc(C#CCN2CCOCC2)cc(C(=O)NCc2c(C)cc(C)[nH]c2=O)c1C)C1CCC(N(C)CCOC)CC1 (stereo not given) | 7.49% | 
16 | CC[C@]1(O)CC2CN(CCc3c([nH]c4ccccc34)[C@@](C(=O)OC)(c3cc4c(cc3OC)N(C)[C@H]3[C@@](O)(C(=O)OC)[C@H](OC(C)=O)[C@]5(CC)C=CCN6CC[C@]43[C@@H]65)C2)C1 (stereo not given in full) |  | 282 nM (active)
17 | O=C(Nc1ccnc(NC(=O)C2CC2)c1)c1c(Cl)cccc1Cl |  | 15800 nM (active)
18 | CC1(C)S[C@H]2[C@H](NC(=O)[C@@H](N)c3ccc(O)cc3)C(=O)N2[C@H]1C(=O)O | 7.49% | 
19 | CC(=O)Oc1cccc(O)c1 | 7.39% | 
20 | CC[C@@H](C)Nc1cc(C(=O)NC2CC3CCC(C2)N3c2ccc(C(=O)C3CC3)cn2)c(C)cc1C(N)=O (stereo not given in full) |  | 355 nM (active)

Row | SMILES | activity (max response) | Potency
21 | CC1=C(/C=C/C(C)=C/C=C/C(C)=C/C(=O)O)C(C)(C)CCC1 | -7.6% and 3.95% | 
22 | [2H]C([2H])([2H])C(O)([C@@H](C)/C=C/[C@@H](C)[C@H]1CC[C@H]2/C(=C/C=C3C[C@@H](O)C[C@H](O)C3)CCC[C@]12C)C([2H])([2H])[2H] | -26.6% | 
23 | CC(/C=C/[C@@H]1C[C@]1(C)c1ccc2c(c1)C(C)(C)CCC2(C)C)=C\C(=O)O | -5.24% | 
24 | Cc1c(F)cc(C(=O)NC2CC2)cc1-c1ccc(C(=O)NCC(C)(C)C)cn1 | 1.4% | 
25 | CC1=C(C(=O)O)N2C(=O)[C@@H](NC(=O)[C@H](N)c3ccc(O)cc3)[C@H]2SC1 | 8.09% | 
26 | CN1CCN(C(=O)c2ccc(-c3ccc4c(C=O)c(O)ccc4c3)s2)CC1 | 9.42% | 
27 | NC(=O)NNc1ccccc1 | -10.9% | 
28 | O=C(O)CNC(=O)c1nc(Cl)c2ccccc2c1O | 8.31% | 
29 | CN(C)C/C=C/C(=O)Nc1cccc(C(=O)Nc2cccc(Nc3ncc(Cl)c(-c4c[nH]c5ccccc45)n3)c2)c1 |  | 316 nM (active)
30 | CCCC1(CCC)CCC2(CCN(CCCN(CC)CC)C2)CC1 |  | 3550 nM (active)
31 | CCOC(=O)c1cc(=O)c2c(OCC(COc3cccc4oc(C(=O)OCC)cc(=O)c34)OC(=O)[C@@H](N)CCCCN)cccc2o1 | 4.59% | 
32 | NCC[C@H](O)C(=O)N[C@@H]1C[C@H](N)[C@@H](O[C@H]2O[C@H](CN)[C@@H](O)[C@H](O)[C@@H]2O)[C@H](O)[C@@H]1O[C@H]1O[C@H](CO)[C@@H](O)[C@H](N)[C@@H]1O | 11.7% | 
33 | O=S1(=O)OC(c2ccc(O)cc2)(c2ccc(O)cc2)c2ccccc21 | -5.64% | 
34 | CNCCn1c(=O)c2cc(OC)c(OC)cc2c2cnc3cc4c(cc3c21)OCO4 |  | 42.2 nM (active)
35 | CCC(CC)CC1(C(=O)Nc2ccccc2SC(=O)C(C)C)CCCCC1 | 9.72% | 
36 | NC(CS)C(=O)O (stereo not given) | 12.6% | 
37 | C[C@H]1CNC(=O)c2cnn3ccc(nc23)N[C@H](C)c2cc(F)ccc2O1 |  | 8910 nM (active)
38 | O=C(c1ccccc1)c1ccccc1 | 13.9% | 
39 | COC(=O)[C@@H](N)Cc1ccc(O)c(O)c1 | -15% | 
40 | CCCc1ccc(OCC(=O)N2CCN(C(=O)COc3ccc(CCC)cc3OC)CC2)c(OC)c1 | 4.95% | 
